A short description of test [1]: rapamycin-like changes in RPL19A-GFP expression – cell-based, S. cerevisiae, multiplex flow cytometry, primary screen (AID 1862; in the data active = percent of DMSO control GFP below about 86%;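 note: lower values mimic rapamycin by blocking the RPL19A rise seen in DMSO cells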). Particulars: S. cerevisiae RPL19A-GFP strain, flow cytometry fluorescence, 3 h; at 10 µM; stronger effect = lower value.
Test [2] is described as follows: TOR pathway GLN3 branch reporter MEP2-GFP changes – S. cerevisiae, multiplex flow cytometry, primary screen (AID 1867;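 active = GFP response, as percent of the DMSO control, above the screen-wide mean plus 3 SD, about 139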;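 note: median GFP channel fluorescence of barcode-gated MEP2-GFP cells measured by flow cytometry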). The note with it: S. cerevisiae MEP2-GFP strain, 3 h, at 10 µM, stronger effect = higher value, 100% means same as DMSO wells.
The nature of test [3]: TOR pathway RTG branch CIT2 reporter changes – S. cerevisiae, GFP fusion, multiplex flow cytometry, primary screen (AID 1870;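 active = percent response above a set limit, the screen-wide mean plus 3 SD, cut at about 130% in these data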;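 note: barcoded CIT2-GFP strain pooled with four other GFP strains with rapamycin as positive control; median GFP fluorescence per well over plate mean of DMSO wells so 100% = DMSO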). The note with it: S. cerevisiae CIT2-GFP expression, 3 h, at 10 µM, stronger effect = higher value. On the technique in general: A flow cytometer gives signals particle by particle.
Test [4] in a line: TOR pathway LAP4-GFP level changes – S. cerevisiae, multiplex flow cytometry, primary screen (AID 1873;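 active = GFP signal, as percent of the solvent control, above the screen mean plus 3 SD, about 149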). Particulars: S. cerevisiae LAP4-GFP expression, 3 h, at 10 µM, stronger effect = higher value.
Test [5] is described as follows: yeast AGP1-GFP level changes, GLN3 branch – cell-based, multiplex flow cytometry, S. cerevisiae, primary screen (AID 1887;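 active = GFP signal above the screen-wide mean plus 3 SD, that is over about 124.5% of the solvent control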;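 note: AGP1-GFP fusion strain of S. cerevisiae within a five-strain barcoded multiplex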). The note with it: 3 h, at 10 µM, stronger effect = higher value.
The nature of test [6]: reduced mouse 2C T cell binding to pMHC/ICAM-1 vesicles – MLPCN validation set, flow cytometry, LFA-1/ICAM-1 modulator project, pilot screen (AID 2523;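 active = response below a set limit, under 55% cells CD8-positive and vesicle-bound, and CD8 cells' 90th-percentile brightness under 279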;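 for vesicle binding response: mean PE anti-B7-1 fluorescence of CD8+ cells relative to row control; 100% = QL9-loaded vesicles with DMSO vehicle in the same plate row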). Particulars: 2C mouse CD8+ T cells, at 7 µM, stronger effect = lower value; double positive events: measured here: CD8+/vesicle+ event percentage.
In test [7] the target is Integrin beta-1 (Homo sapiens) + Integrin alpha-4 (Homo sapiens) (UniProt P13612+P05556). Description: alpha4beta1 integrin LIBS antibody binding reduction – U937 cells, HUTS-21 mAb, flow cytometry, validation set, VLA-4 allosteric modulator project, pilot screen (AID 2674;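 active = inhibition above 50%, about 3 SD of the validation set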;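 note: antibody binding induced by the VLA-4 ligand LDV present at three times its Kd; 0% = LDV ligand with antibody and no compound and 100% = antibody without LDV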). Particulars: HUTS-21 LIBS mAb binding, at 6.7 µM, stronger effect = higher value, binding induced by LDV ligand.

Test [8] is described as follows: calorie-restriction mimetic ROS inhibitors, yeast – validation compound set, pilot screen (AID 2706;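 active = superoxide response below 65% of plate, a cut near 3 SD across the whole screen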;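 note: yeast exposed to compound for one week at 30 degrees C before staining; 100% = mean of all compound wells on the same plate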). Particulars: S. cerevisiae aging, superoxide DHE fluorescence; at 10 µM; stronger effect = lower value.
In test [9] the target is Beta-adrenergic receptor kinase 1 (Homo sapiens) (UniProt P25098). Description: GRK2 binders displacing RNA aptamer, biochemical, validation, human GRK2, bead flow cytometry (AID 488806;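 active = aptamer binding inhibition above 30%, about 3 SD of noise from non-fluorescent compounds; inactive = inhibition at or below 30%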). Particulars: bead-bound GRK2, FAM-aptamer displacement, at 10 µM, stronger effect = higher value.
The target in test [10] is Beta-2 adrenergic receptor (Homo sapiens) (UniProt P07550). Kind of test: agonist-induced loss of surface beta2AR – cell-based, FAP fluorogen, flow cytometry, validation set, pilot screen (AID 504459;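 active = percent response above 42, roughly 3 SD of non-fluorescent test compounds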;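 note: agonist-driven loss of surface beta2AR via internalization measured by FAP dye flow cytometry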). Particulars: Am2.2-beta2AR cells, at 10 µM, stronger effect = higher value.
The target in test [11] is AP-2 complex subunit beta (Homo sapiens) (UniProt P63010). Kind of test: beta-arrestin/AP2 interaction blockers – biochemical, validation set, GST-AP2 beads, flow cytometry, pilot screen (AID 504541;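 active = inhibition above 54%, about 3 SD of non-fluorescent compounds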;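 note: AP2 carries R879A mutation and is captured from E. coli lysate; bead-bound FITC arrestin peptide fluorescence measuring arrestin peptide binding to AP2; 0% = DMSO wells and 100% = excess unlabeled arrestin peptide control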). Particulars: FITC arrestin peptide, at 10 µM, stronger effect = higher value, AP2 beta2 appendage fragment, R879A mutant.
Test [12] is described as follows: cytosolic pH regulators acting via V-ATPase – S. cerevisiae, pHLuorin, HTS validation (AID 504600; in the data active = response above about 15%;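 note: plate controls were DMSO for no effect and reference compound for full effect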). Particulars: V-ATPase proton transport, at 10 µM, stronger effect = higher value.
Test [13] deals with anti-desmoglein-3 scFv antibody binding to human DSG3. Kind of test: blockers of pathogenic pemphigus antibody–desmoglein-3 binding – biochemical, validation compound set, bead-based, flow cytometry, pilot screen (AID 588368;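 active = binding below the plate cutoff, the plate median minus 3 SD, with a reading above zero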;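 note: signal is the median channel fluorescence of bead-bound GFP antibody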). Particulars: Protein G beads, DSG3-Fc, scFv-GFP binding, at 10 µM, stronger effect = lower value.
Test [14] can be described thus: Nile Red efflux blockade in pump-expressing yeast – validation compound set, multiplex, phenotypic, pilot screen (AID 588506;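 active = efflux inhibition above 0.42, the validation set average plus 4 SD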;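 note: Nile Red retained in cells so higher fluorescence means more efflux inhibition; 0 = negative control wells and 1 = enniatin B 25 µM full block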). Particulars: S. cerevisiae pump-expressing triplex, Nile Red efflux flow cytometry; at 10 µM; stronger effect = higher value; the pumps come from Candida albicans.
Test [15] deals with ATP-binding cassette sub-family B member 6 (Homo sapiens) (UniProt Q9NP58). Description: blockers of ABCB6-driven porphyrin uptake – K562-ABCB6 cells, flow cytometry, validation set, pilot screen (AID 588550).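 Note: 0% = DMSO wells and 100% = benzethonium chloride 70 µM positive control.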 Particulars: K562-ABCB6 porphyrin accumulation, 1 h, at 10 µM, stronger effect = higher value.
The nature of test [16]: AML differentiation inducers, ER-HoxA9 marrow cells – cell-based, GFP/MAC1 double positive, flow cytometry, validation set, primary screen (AID 588685;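 active = differentiation response of at least 50%, scaled between solvent and reference control, from cells with both markers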;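 note: compound exposure lasts four days before antibody staining and flow analysis; 0% = DMSO wells and 100% = 5 µM fulvestrant positive control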). Particulars: stronger effect = higher value, normalized: vehicle 0, fulvestrant 100.

Records with an inconclusive call do not appear. Activity calls are given as the source filed them.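 Rule for the calls, unless noted: active = inhibition above the screen-wide mean plus 3 SD, about 51%; inactive = the rest.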

Here are results for 4 compounds from PubChem BioAssay.

By inhibition is commonly meant the drop in the measured response relative to a control, in per cent.

Sequence of Integrin beta-1 (Homo sapiens) + Integrin alpha-4 (Homo sapiens) (P05556 whole entry, looked up): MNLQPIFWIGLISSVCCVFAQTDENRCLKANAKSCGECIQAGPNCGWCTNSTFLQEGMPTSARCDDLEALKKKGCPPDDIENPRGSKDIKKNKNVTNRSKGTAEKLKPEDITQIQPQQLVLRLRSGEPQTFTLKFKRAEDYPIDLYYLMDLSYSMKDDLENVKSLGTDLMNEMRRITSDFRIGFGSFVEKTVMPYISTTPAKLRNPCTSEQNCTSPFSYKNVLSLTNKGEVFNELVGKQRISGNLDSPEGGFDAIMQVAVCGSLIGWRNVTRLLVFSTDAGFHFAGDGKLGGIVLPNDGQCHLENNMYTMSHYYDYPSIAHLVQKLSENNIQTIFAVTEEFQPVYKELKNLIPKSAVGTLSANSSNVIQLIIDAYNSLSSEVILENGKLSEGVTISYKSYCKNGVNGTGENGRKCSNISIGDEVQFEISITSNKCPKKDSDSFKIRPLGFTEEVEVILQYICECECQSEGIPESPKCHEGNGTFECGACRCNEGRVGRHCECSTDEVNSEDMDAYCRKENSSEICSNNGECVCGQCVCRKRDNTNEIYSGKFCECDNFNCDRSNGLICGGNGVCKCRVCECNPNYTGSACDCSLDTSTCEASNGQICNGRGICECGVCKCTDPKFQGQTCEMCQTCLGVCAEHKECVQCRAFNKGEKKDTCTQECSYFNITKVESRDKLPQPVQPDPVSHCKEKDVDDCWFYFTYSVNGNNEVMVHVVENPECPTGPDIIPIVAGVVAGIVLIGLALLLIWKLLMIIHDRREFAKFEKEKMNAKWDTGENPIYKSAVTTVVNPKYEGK
Sequence of Integrin beta-1 (Homo sapiens) + Integrin alpha-4 (Homo sapiens) (P13612 whole entry, looked up): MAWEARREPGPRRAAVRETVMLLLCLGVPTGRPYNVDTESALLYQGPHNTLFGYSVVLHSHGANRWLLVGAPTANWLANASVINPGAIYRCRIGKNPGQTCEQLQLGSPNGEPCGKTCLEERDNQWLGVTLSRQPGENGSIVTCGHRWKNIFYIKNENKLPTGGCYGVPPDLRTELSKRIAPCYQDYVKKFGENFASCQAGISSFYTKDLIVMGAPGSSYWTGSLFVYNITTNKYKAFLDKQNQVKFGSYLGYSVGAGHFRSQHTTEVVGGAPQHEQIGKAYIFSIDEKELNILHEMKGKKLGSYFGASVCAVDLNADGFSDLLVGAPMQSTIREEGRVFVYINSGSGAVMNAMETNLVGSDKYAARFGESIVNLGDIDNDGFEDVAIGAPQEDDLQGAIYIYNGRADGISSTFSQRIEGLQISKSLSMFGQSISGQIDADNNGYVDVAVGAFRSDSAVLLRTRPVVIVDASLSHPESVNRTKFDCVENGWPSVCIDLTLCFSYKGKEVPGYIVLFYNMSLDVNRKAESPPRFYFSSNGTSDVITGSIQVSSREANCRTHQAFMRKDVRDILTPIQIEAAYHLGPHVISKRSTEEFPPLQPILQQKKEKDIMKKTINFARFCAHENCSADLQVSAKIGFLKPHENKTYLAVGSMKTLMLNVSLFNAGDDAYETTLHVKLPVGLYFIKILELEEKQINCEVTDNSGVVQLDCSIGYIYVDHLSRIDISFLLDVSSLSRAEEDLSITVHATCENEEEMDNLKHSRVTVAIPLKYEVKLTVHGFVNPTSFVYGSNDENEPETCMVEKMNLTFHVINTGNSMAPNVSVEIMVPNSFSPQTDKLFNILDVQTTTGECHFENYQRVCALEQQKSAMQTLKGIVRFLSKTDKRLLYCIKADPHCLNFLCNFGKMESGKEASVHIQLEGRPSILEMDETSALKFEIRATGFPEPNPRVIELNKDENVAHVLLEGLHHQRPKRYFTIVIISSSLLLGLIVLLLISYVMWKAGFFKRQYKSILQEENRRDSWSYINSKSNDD
Sequence of Beta-adrenergic receptor kinase 1 (Homo sapiens) (P25098 whole entry, looked up): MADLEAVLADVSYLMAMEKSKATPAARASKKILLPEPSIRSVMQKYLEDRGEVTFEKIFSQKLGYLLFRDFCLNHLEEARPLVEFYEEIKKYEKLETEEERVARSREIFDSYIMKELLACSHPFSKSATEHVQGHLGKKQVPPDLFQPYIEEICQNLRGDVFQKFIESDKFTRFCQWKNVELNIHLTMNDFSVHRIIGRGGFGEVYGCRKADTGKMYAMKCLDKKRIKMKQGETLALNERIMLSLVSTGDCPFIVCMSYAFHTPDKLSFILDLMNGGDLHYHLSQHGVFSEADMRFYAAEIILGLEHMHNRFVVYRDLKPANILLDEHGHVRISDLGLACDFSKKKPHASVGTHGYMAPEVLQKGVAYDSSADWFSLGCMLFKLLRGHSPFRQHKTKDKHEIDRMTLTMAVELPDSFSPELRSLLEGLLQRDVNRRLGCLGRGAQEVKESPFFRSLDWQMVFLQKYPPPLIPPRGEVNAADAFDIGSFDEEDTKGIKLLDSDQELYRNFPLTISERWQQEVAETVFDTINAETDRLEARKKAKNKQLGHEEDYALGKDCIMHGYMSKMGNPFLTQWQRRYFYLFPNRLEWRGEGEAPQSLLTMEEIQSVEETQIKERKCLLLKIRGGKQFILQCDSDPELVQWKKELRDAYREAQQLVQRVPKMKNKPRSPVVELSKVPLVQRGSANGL
Sequence of Beta-2 adrenergic receptor (Homo sapiens) (P07550 whole entry, looked up): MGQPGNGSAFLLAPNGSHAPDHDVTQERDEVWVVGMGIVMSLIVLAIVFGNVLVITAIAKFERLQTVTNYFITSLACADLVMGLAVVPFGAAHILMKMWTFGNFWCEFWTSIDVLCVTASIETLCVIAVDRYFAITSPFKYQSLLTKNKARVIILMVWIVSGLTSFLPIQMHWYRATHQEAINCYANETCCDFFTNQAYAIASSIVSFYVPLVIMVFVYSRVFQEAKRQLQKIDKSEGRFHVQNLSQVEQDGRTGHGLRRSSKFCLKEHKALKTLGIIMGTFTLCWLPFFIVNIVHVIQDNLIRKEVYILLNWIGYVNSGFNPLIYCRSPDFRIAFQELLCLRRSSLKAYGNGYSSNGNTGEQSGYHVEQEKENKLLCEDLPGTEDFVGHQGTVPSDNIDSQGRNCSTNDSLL
Sequence of ATP-binding cassette sub-family B member 6 (Homo sapiens) (Q9NP58 whole entry, looked up): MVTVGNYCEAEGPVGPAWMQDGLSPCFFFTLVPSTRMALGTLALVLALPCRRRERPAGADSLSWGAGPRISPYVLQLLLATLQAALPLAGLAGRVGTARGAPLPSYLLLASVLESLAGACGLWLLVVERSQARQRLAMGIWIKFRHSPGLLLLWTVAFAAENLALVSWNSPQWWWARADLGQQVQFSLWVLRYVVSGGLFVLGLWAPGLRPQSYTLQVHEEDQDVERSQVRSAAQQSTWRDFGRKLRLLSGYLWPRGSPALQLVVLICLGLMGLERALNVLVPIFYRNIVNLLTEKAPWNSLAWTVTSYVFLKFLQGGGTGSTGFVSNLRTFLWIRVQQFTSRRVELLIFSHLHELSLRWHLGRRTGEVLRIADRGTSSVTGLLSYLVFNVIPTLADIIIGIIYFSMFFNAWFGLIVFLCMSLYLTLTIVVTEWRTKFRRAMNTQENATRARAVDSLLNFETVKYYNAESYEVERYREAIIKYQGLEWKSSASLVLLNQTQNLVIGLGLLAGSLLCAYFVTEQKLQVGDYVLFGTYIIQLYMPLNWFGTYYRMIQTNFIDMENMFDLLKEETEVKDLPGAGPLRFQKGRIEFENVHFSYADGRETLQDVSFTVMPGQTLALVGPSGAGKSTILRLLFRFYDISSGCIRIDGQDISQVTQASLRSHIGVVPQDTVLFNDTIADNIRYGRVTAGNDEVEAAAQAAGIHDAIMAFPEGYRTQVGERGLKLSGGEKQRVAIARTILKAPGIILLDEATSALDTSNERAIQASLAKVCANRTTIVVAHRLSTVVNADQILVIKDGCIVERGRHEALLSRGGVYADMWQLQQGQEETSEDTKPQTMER
Sequence of AP-2 complex subunit beta (Homo sapiens) (P63010 whole entry, looked up, the tested form may be a part, one chain of several): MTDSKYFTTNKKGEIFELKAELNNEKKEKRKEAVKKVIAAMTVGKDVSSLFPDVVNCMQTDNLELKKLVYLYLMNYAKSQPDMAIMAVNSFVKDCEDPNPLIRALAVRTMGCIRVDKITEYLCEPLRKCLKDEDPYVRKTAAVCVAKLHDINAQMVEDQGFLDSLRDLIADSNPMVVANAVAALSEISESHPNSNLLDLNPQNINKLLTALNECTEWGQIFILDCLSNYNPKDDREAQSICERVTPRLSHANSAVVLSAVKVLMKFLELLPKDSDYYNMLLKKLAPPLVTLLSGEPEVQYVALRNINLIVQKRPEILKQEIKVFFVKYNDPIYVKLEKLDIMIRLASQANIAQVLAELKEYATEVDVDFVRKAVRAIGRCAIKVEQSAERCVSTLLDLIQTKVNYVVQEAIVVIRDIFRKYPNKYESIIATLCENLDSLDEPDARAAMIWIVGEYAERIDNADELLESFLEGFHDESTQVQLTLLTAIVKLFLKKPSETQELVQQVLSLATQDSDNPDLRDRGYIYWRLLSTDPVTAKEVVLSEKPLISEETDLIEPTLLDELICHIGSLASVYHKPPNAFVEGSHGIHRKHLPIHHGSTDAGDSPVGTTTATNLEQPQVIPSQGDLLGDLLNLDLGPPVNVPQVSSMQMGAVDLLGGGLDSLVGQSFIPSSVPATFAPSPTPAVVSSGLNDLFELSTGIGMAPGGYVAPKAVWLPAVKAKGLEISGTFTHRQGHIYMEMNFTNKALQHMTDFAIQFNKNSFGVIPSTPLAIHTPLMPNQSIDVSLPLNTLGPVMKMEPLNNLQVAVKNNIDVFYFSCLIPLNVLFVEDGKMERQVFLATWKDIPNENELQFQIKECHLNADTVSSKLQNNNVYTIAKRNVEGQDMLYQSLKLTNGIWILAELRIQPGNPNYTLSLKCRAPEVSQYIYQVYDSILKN

As to `O=C(NCC1CCCO1)c1ccc(OC2CCN(C(=O)C3CC3)CC2)cc1` (stereo not drawn), in [1], the percent of DMSO control GFP was 98.2% (inactive). Besides, the GFP response vs DMSO in test [2] was 106% (inactive); in [4], 96.6% (inactive). Besides, in test [3], the percent response of DMSO control was 97.8% (inactive). Moreover, the GFP response, % of DMSO in test [5] is 99.4% (inactive). For the same compound, the double positive events in test [6] worked out at 63.1%. For the same compound, in [6], the vesicle binding response is 5260% (inactive). Moreover, the inhibition in test [7] was -22.2% (inactive); in test [11], -5.78% (inactive); in test [15], 3% (inactive). Besides, the superoxide response (% of plate) in test [8] is 94% (inactive). Besides, the aptamer binding inhibition in test [9] is 2% (inactive). The response in test [10] is -3.28% (inactive); in test [12] it was 0.79% (inactive). In test [13], the binding (% of control) was 101% (inactive). The efflux inhibition (fraction of control) in test [14] is -0.01 (inactive). In [16], the differentiation response is -6.6% (inactive).

On to `CC(C)C(=O)Nc1ccc2c3c(cccc13)CC2`, for which the percent of DMSO control GFP in [1] is 95% (inactive). The values for the GFP response vs DMSO in test [2] and in [4] were 98.5% (inactive) and 124% (inactive), respectively. For the same compound, the percent response of DMSO control in test [3] was 92% (inactive). Further, in test [5], the GFP response, % of DMSO is 102% (inactive). Besides, the double positive events in [6] worked out at 62.6%. In addition, in test [6], the vesicle binding response is 191% (inactive). Also, the inhibition in test [7] is 10.5% (inactive); in test [11] it was 18.6% (inactive); in test [15], 8% (inactive). Also, the superoxide response (% of plate) in test [8] was 99.4% (inactive). The aptamer binding inhibition in test [9] was 5% (inactive). Besides, the figures for the response in test [10] and in [12] were 21.1% (inactive) and -2.45% (inactive), respectively. For the same compound, in test [13], the binding (% of control) was 94.9% (inactive). The efflux inhibition (fraction of control) in [14] was -0.24 (inactive). For the same compound, the differentiation response in [16] is 5.6% (inactive).

As to `O=C(CS(=O)(=O)c1ccccc1)c1ccc2c(c1)OCCO2`, the percent of DMSO control GFP in [1] was 99.7% (inactive). Further, the GFP response vs DMSO is 103% (inactive) in test [2] and 112% (inactive) in [4]. Moreover, the percent response of DMSO control in test [3] is 100% (inactive). For the same compound, in test [5], the GFP response, % of DMSO was 113% (inactive). Besides, the double positive events in test [6] worked out at 57.1%. Further, the vesicle binding response in [6] was 194% (inactive). Also, the figures for the inhibition in [7], in [11] and in test [15] were -9.63% (inactive), -15.5% (inactive) and 5% (inactive), respectively. The superoxide response (% of plate) in [8] was 98.2% (inactive). Moreover, the aptamer binding inhibition in [9] was 4% (inactive). In addition, the response in test [10] is -29.9% (inactive); in test [12] it was -0.24% (inactive). For the same compound, the binding (% of control) in [13] is 103% (inactive). In addition, in [14], the efflux inhibition (fraction of control) was 0.12 (inactive). Moreover, the differentiation response in [16] is -1.05% (inactive).

Consider `C=CCOC(=O)C1=C(C)NC(=O)NC1/C=C/c1ccccc1OC` (stereo not drawn), for which the percent of DMSO control GFP in test [1] is 100% (inactive). Also, the GFP response vs DMSO in [2] is 101% (inactive); in test [4] it was 103% (inactive). Moreover, in [3], the percent response of DMSO control was 103% (inactive). In test [5], the GFP response, % of DMSO was 108% (inactive). Also, the double positive events in [6] is 57.9%. Moreover, in test [6], the vesicle binding response was 97% (inactive). Also, the results for the inhibition in test [7], in test [11] and in test [15] were -1.09% (inactive), -14.7% (inactive) and 9% (inactive), respectively. Besides, in test [8], the superoxide response (% of plate) is 115% (inactive). Besides, the aptamer binding inhibition in [9] is 1% (inactive). Besides, the results for the response in test [10] and in test [12] were -4.89% (inactive) and 6.85% (inactive), respectively. Also, in [13], the binding (% of control) was 106% (inactive). In addition, the efflux inhibition (fraction of control) in [14] was -0.03 (inactive). For the same compound, the differentiation response in [16] was -1.65% (inactive).
